Source: PubChem BioAssay (NCATS)
Values joined by “and” are separate entries in the source; they are usually repeats but may differ in a detail not shown here. Equal values may be shown once. Results filed as inconclusive are left out. Active and inactive are the calls of the source. Unless noted, calls come from the whole dose curve; as a rule, active = well fitted curve in the direction sought with a large enough effect; inconclusive = small, poorly fitted or top-dose-only effect, or another doubt; inactive = no such curve, though single readings can be large; an effect the other way counts as inactive or inconclusive.

Tests used:
[1] = Cell Viability - HepG2 (AID 433; calls by dose curve;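 note: potency is the fitted concentration of half-maximal effect; cells exposed to compound for 40 hours; potency for ATP loss meaning cytotoxicity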); details: qHTS
In short: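 In this qHTS format, a 40 h, 37 °C compound incubation of HepG2 cells in complete medium precedes a 20 min CellTiter-Glo step at room temperature. Tamoxifen and doxorubicin serve as positive controls; Hill-equation fits yield AC50.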

[2] = Cell Viability - MRC5 (AID 434; calls by dose curve;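 note: potency is the fitted concentration of half-maximal effect; cells exposed to compound for 40 hours at 37 °C; potency reflects cytotoxicity seen as loss of intracellular ATP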); details: MRC5 lung fibroblast viability, qHTS
In short: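 ATP luminescence read-out (CellTiter-Glo, 20 min RT) after 40 hr, 37 °C compound exposure of 1500 MRC5 cells/well. Data normalized to DMSO (basal) and 100 uM tamoxifen (100% inhibition); AC50 from standard Hill equation.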

[3] = target: Mitogen-activated protein kinase 10 (Mus musculus) (UniProt Q61831); assay: JNK3 AlphaScreen Assay (AID 530; active = well fitted curve in either direction with a large enough effect, not every such curve was filed as active;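 note: kinase came from lysate of stimulated human HepG2 cells; signal reports phosphorylation of biotinylated GST-cJun 1-79 at Ser73 with 10 µM ATP; % is set by controls: 0 for no effect and ±100 for the full control effect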); details: JNK3 lysate, c-Jun phosphorylation; series mostly up to 57.1 µM
In short: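 HepG2 lysate (IL-1b/TNFa pre-activated) + biotin-GST-cJun 1-79 + anti-pSer73 cJun; cpd titration, 15 min RT; ATP 10 uM start; Tris pH 7.6, MgCl2, DTT, vanadate; beads in EDTA buffer; AlphaScreen.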

[4] = Cell Viability - Mesenchymal (AID 546); details: mesenchymal cells viability, qHTS; series mostly up to 91.7 µM;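 note: cells exposed to compound for 40 hours before reading; 0% = DMSO only and -100% = 100 µM tamoxifen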
In short: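 Human renal mesenchymal cells (glomerulus-derived), 1000 cells/well, 5 hr 37 °C pre-incubation; compound 40 hr, 37 °C; CellTiter-Glo, 20 min RT; luminescence; AC50 via Hill equation.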

[5] = Cellular Toxicity (caspase-3) HUV-EC-C (AID 656); details: HUV-EC-C cells, caspase-3 activation (apoptosis), vehicle = 0, 100 µM tamoxifen = 100%; series mostly up to 92.2 µM;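 note: 0% = DMSO basal and 100% = 100 µM tamoxifen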
In short: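 Concentration-dependent caspase 3/7 induction was assessed in HUV-EC-C cells exposed for 16 hours. Data scaled between DMSO and tamoxifen (100 uM) controls.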

[6] = Cellular Toxicity (caspase-3) SK-N-SH (AID 661); details: SK-N-SH caspase-3 activation, qHTS; series mostly up to 91.7 µM;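 note: 0% = DMSO basal and 100% = 10 µM staurosporine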
In short: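 Luminescent Caspase-Glo 3/7 read-out after 16 hr compound exposure of SK-N-SH neuroblastoma cells at 37 °C. Signal increase normalized to DMSO (basal) and 10 uM staurosporine (100%); AC50 from Hill equation fits of qHTS concentration-response data.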

[7] = Cellular Toxicity (caspase-3) H-4-II-E (AID 663); details: H-4-II-E rat hepatoma; Potency: caspase-3 activation; series mostly up to 92.2 µM;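 note: cells exposed to compound for 16 hr before readout; 0% = DMSO basal and 100% = 100 µM tamoxifen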
In short: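 H-4-II-E rat hepatoma, 1500 cells/well, 5 hr settle at 37 °C; compound 16 hr, 37 °C, complete medium; Caspase-Glo 3/7, 20 min RT; luminescence. DMSO = 0%, 100 uM tamoxifen = 100%; Hill-equation AC50.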

[8] = MultiTox-Fluor Cytotoxicity Assay - LYMP1-002 - Dead Cells (AID 960); details: LYMP1-002 lymphoblastoid cells, dead-cell protease fluorescence; series mostly up to 46.1 µM;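 note: 0% = DMSO and 100% = tetraoctylammonium bromide; nearly all actives have a fitted effect of over 60% in size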
In short: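 Readout: fluorescence at 485/520 from cell-impermeant bis-AAF-R110 cleaved by proteases leaking from damaged cells. LYMP1-002 lymphoblastoid line, 16 hr compound treatment at 37 C, concentration-response in qHTS format; Hill-equation AC50 values.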

[9] = MultiTox-Fluor Cytotoxicity Assay - LYMP1-003 - Live Cells (AID 962); details: LYMP1-003 lymphoblastoid cells, MultiTox-Fluor live-cell protease fluorescence; series mostly up to 92.2 µM;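 note: cells exposed to compound for 16 hours at 37 °C; 0% = DMSO only and full loss = 92 µM tetraoctylammonium bromide; cytotoxic hits lower the live-cell protease signal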
In short: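 Readout: live-cell fluorescence (Ex/Em=405/510) from GF-AFC cleavage after 60 min MultiTox-Fluor reagent at room temperature. Lymphoblastoid LYMP1-003 cells, 16 hr compound treatment, 37 C. Concentration-response fitted to standard Hill equation for AC50.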

[10] = Cell Viability - LYMP2-005 (AID 967); details: LYMP2-005 lymphoblastoid cell viability; series mostly up to 92.2 µM;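 note: plate controls were DMSO only for no effect and 92 µM tetraoctylammonium bromide control for full effect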
In short: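 Luciferase-based ATP quantitation served as the viability measure in human lymphoblastoid LYMP2-005 cells exposed to test compounds for 24 h at 37 C in complete culture medium. Potency (AC50) was obtained by fitting concentration-response curves with the Hill equation.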

[11] = Cell Viability - LYMP2-021 (AID 974); details: LYMP2-021 lymphoblastoid cells viability; series mostly up to 92.2 µM;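 note: compound exposure lasts 24 hours at 37 °C; % is set by controls: 0 for no effect and ±100 for the full control effect; nearly all actives have a fitted effect of over 55% in size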
In short: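 ATP luminescence (CellTiter-Glo, 30 min RT) after 24 h compound exposure at 37 C; 2500 human lymphoblastoid cells/well, 5 h settle beforehand. Cytotoxicity = concentration-dependent ATP drop, AC50 by Hill fit.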

[12] = Cell Viability - LYMP2-023 (AID 975); details: LYMP2-023 lymphoblastoid cell viability; series mostly up to 92.2 µM;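 note: cellular ATP measured by luciferase luminescence as viability proxy; plate controls were DMSO only for no effect and 92 µM tetraoctylammonium bromide control for full effect; nearly all actives have a fitted effect of over 55% in size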
In short: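 CellTiter-Glo luminescence after 30 min at room temperature; decrease in intracellular ATP reflects toxicity. Cells: human lymphoblastoid line, 2500/well, 24 hr compound exposure at 37 C. AC50 fitted to standard Hill equation from concentration-response.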

[13] = Cell Viability - LYMP2-006 (AID 978); details: LYMP2-006 lymphoblastoid cell viability, qHTS; series mostly up to 92.2 µM; note: % is set by controls: 0 for no effect and ±100 for the full control effect; nearly all actives have a fitted effect of over 60% in size
In short: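 In this cytotoxicity screen, the human lymphoblastoid line grew in complete medium with test compounds for 24 hr at 37 C. Cellular ATP served as the viability signal.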

[14] = Cell Viability - LYMP2-007 (AID 979); details: LYMP2-007 lymphoblastoid cell viability; series mostly up to 92.2 µM;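 note: cells exposed to compound for 24 h before reading; 0% = DMSO only and the negative end = 92 µM tetraoctylammonium bromide; nearly all actives have a fitted effect of over 60% in size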
In short: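 qHTS cytotoxicity: 2500 cells/well, 5 hr 37 C settle, compound 24 hr 37 C, CellTiter-Glo 30 min RT, luminescence. Decrease in ATP = toxicity. AC50 by standard Hill equation; tetraoctylammonium bromide positive control.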

[15] = target: Vitamin D3 receptor (Homo sapiens) (UniProt P11473); assay: qHTS assay for small molecule antagonists of vitamin D receptor signaling (AID 588541; calls by dose curve;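 note: receptor activated by calcitriol during compound treatment; % is set by controls: 0 for no effect and ±100 for the full control effect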); details: HEK293T VDR-UAS-bla, beta-lactamase ratio, antagonist mode; series mostly up to 76.7 µM
In short: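 VDR-UAS-bla HEK293T cells in 2% charcoal-stripped FBS were stimulated with 1-alpha,25-dihydroxyvitamin D3 (3 nM final) plus compound for 16 h at 37 C. The beta-lactamase CCF4 readout was normalized to 50 nM agonist and DMSO, and Hill fits gave IC50.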

[16] = target: Retinoic acid receptor RXR-alpha (Homo sapiens) (UniProt P19793); assay: qHTS assay for small molecule agonists of retinoid X receptor alpha signaling (AID 588544; calls by dose curve;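 note: 0% = DMSO basal wells and 100% = reference agonist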); details: HEK293T RXRa-UAS-bla, beta-lactamase reporter, 18 h; series mostly up to 76.7 µM
[17] = target: Nuclear receptor subfamily 1 group I member 2 (Rattus norvegicus) (UniProt Q9R1A7); assay: qHTS assay for small molecule activators of the rat pregnane X receptor (rPXR) signaling pathway (AID 651751; call rule not given here; note: 0% is about no effect); details: rPXR reporter cells, luciferase (One-Glo), 24 h
[18] = qHTS assay for small molecule activators of the human pregnane X receptor (PXR) signaling pathway (AID 720659; call rule not given here; note: 0% is about no effect); details: DPX-2 HepG2 CYP3A4-luciferase, 24 h; series mostly up to 92.3 µM
[19] = target: Thyroid hormone receptor beta (Homo sapiens) (UniProt P10828); assay: qHTS assay for small molecule agonists of thyroid hormone receptor beta signaling (AID 588545; calls by dose curve;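 note: 0% = DMSO only and 100% = 10 nM T3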); details: TR-UAS-bla GripTite HEK 293, beta-lactamase ratio, agonist mode, 18 h; series mostly up to 76.7 µM
In short: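 Compounds were tested as agonists in TR-UAS-bla-GripTite HEK 293 cells. After 18 hrs at 37 C, CCF4 substrate was added and fluorescence read after 2 hrs at room temperature.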

[20] = target: Thyroid hormone receptor beta (Homo sapiens) (UniProt P10828); assay: qHTS assay for small molecule antagonists of thyroid hormone receptor beta signaling (AID 588547; active = well fitted inhibition curve with a large enough effect in the signal ratio, with a control signal flat, not every such curve was filed as active; the % refers to the signal ratio;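 note: cells stimulated with 0.4 nM T3 agonist during compound exposure; % is set by controls: 0 for no effect and ±100 for the full control effect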); details: TR-UAS-bla HEK293, beta-lactamase ratio, antagonist mode, 18 h
In short: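 TR-UAS-bla GripTite HEK293 cells in 2% charcoal/dextran FBS medium; compounds 0.59 nM to 92 uM with T3 at 0.4nM final, 18 h at 37 C. Beta-lactamase read by CCF4 fluorescence (460/530 nm); Hill fits gave IC50 and efficacy.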

Chain of Vitamin D3 receptor (Homo sapiens) (P11473 whole entry, looked up): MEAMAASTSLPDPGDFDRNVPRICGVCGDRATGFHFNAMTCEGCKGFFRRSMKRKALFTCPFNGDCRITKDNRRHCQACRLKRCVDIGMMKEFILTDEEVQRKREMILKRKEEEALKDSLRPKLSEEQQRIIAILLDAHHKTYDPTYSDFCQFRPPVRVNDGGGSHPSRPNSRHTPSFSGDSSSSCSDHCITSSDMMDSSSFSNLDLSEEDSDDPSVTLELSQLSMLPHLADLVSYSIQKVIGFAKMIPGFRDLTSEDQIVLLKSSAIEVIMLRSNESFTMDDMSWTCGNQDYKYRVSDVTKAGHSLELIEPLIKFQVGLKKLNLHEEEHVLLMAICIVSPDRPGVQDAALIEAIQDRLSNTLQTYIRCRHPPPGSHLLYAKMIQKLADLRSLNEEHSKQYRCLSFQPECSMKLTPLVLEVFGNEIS
Chain of Thyroid hormone receptor beta (Homo sapiens) (P10828 whole entry, looked up): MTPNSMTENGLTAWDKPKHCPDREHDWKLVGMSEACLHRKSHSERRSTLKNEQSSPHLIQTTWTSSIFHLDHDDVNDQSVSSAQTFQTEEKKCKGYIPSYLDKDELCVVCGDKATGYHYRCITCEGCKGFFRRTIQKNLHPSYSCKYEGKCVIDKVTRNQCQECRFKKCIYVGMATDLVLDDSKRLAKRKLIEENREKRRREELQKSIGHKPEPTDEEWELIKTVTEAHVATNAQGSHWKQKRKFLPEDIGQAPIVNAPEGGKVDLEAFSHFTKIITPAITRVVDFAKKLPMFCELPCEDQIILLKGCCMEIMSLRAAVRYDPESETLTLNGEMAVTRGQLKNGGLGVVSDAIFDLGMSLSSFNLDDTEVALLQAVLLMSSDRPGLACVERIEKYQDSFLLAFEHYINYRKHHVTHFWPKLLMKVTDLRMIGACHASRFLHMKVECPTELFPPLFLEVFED
Chain of Nuclear receptor subfamily 1 group I member 2 (Rattus norvegicus) (Q9R1A7 whole entry, looked up): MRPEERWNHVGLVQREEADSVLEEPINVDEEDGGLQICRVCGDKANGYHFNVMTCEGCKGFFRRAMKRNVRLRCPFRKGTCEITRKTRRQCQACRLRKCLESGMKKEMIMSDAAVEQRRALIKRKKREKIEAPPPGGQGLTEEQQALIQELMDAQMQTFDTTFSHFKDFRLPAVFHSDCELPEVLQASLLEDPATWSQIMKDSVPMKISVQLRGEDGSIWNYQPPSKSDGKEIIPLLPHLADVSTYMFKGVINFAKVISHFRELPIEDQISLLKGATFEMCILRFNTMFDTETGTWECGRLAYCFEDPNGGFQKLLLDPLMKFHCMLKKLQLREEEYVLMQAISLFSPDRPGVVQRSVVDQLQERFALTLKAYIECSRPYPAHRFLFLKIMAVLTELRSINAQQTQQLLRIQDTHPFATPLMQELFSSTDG
Chain of Retinoic acid receptor RXR-alpha (Homo sapiens) (P19793 whole entry, looked up): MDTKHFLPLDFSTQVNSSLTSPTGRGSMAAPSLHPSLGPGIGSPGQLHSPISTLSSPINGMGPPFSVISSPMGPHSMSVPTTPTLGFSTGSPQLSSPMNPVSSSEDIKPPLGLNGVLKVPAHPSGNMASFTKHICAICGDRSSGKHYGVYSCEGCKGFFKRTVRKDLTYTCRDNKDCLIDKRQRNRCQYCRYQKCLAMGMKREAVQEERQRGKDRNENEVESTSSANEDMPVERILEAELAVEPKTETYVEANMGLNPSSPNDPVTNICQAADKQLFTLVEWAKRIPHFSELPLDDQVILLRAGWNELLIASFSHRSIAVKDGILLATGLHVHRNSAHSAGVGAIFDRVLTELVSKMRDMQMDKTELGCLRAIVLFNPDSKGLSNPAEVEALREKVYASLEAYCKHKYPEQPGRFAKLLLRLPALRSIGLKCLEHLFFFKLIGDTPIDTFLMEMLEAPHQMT

c1ccc(C2CO2)cc1 (stereo unspecified)
inactive: Potency [1] > 92 µM | Potency [2] > 92 µM | Potency [3] | Potency [4] | outcome [5] | Potency [6] | Potency [7] | Potency [8] | outcome [9] | Potency [10] | Potency [11] | Potency [12] | Potency [13] | Potency [14] | outcome [15] | outcome [16] | max response [17] -1.42% | outcome [18]

Clc1ccccc1
inactive: Potency [1] > 92 µM | Potency [2] > 92 µM | Potency [3] | Potency [4] | outcome [5] | Potency [6] | Potency [8] | outcome [9] | Potency [10] | Potency [11] | Potency [12] | Potency [13] | Potency [14] | outcome [15] | Potency [19] | activity change % (negative = inhibition) [20] 8.57% | max response [17] -2.96% | outcome [18]

Clc1ccc(C(Cl)(Cl)Cl)cc1Cl
inactive: Potency [1] > 92 µM | Potency [2] > 92 µM | Potency [3] | Potency [4] | outcome [5] | Potency [6] | Potency [7] | outcome [9] | Potency [10] | Potency [11] | Potency [12] | Potency [14] | outcome [15] | outcome [16] | max response [17] 3.68% | outcome [18]

Clc1ccc(Cl)c(Cl)c1
inactive: Potency [1] > 92 µM | Potency [2] > 92 µM | Potency [3] | Potency [4] | outcome [5] | Potency [7] | Potency [8] | outcome [9] | Potency [10] | Potency [11] | Potency [12] | Potency [14] | outcome [15] | outcome [16] | Potency [19] | activity change % (negative = inhibition) [20] -0.795% and 9.45% | max response [17] 1.05% and -0.643%

CCOC(=O)CC(SP(=O)(OC)OC)C(=O)OCC (stereo unspecified)
inactive: Potency [1] > 92 µM | Potency [2] > 92 µM | Potency [3] | Potency [4] | outcome [5] | Potency [6] | Potency [7] | Potency [8] | outcome [9] | Potency [10] | Potency [11] | Potency [12] | Potency [14] | outcome [16] | Potency [19] | activity change % (negative = inhibition) [20] -9.27% and -19.3% | max response [17] -7.84% and -3.31% | outcome [18]

CCCCOC(C)=O
inactive: Potency [1] > 92 µM | Potency [2] > 92 µM | Potency [3] | Potency [4] | outcome [5] | Potency [6] | Potency [7] | Potency [8] | outcome [9] | Potency [10] | Potency [11] | Potency [12] | Potency [13] | Potency [14] | outcome [16] | Potency [19] | activity change % (negative = inhibition) [20] 1.15%

Nc1ncc([N+](=O)[O-])s1
inactive: Potency [1] > 92 µM | Potency [2] > 92 µM | Potency [3] | Potency [4] | Potency [6] | Potency [8] | outcome [9] | Potency [10] | Potency [11] | Potency [12] | Potency [13] | outcome [15] | outcome [16] | Potency [19] | activity change % (negative = inhibition) [20] -7.23% | max response [17] -6.92% | outcome [18]
